Data reported in PubChem BioAssay.
Several values for one entry are separate records, joined by “and”; a condition that tells them apart may be missing. Equal entries are not always repeated. Activity calls are given as the source filed them.

Tests used:
[1] = tested on: Plasmodium falciparum Sir2 (PF13_0152, Sir2A); experiment: pfSir2 binders on small-molecule microarrays, primary screen, biochemical, small-molecule microarray, 635 nm fluorescence (AID 1098); settings: small-molecule microarray binding, fluorescence 635 nm; higher = more signal;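 further: score merges spot fluorescence intensity with its signal-to-noise ratio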
[2] = small-molecule microarray binders of probe aDKK1, primary screen, biochemical, biotinylated probe, 635/667 nm fluorescence (AID 1099); settings: higher = more signal;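 further: score merges 667nm spot fluorescence with signal to noise across triplicate slides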
[3] = small-molecule microarray binders of probe aCHRDL2, primary screen, biochemical, biotinylated probe, 635/667 nm fluorescence (AID 1100); settings: higher = more signal
[4] = splicing luciferase reporter signal modulators, primary screen, spliceosome inhibition project, cell-based, HEK293, splice +/- reporter (AID 1101); settings: luminescence, 24 h, higher = more signal, called active from +8 up or from −8 down;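 further: HEK293 cells carrying a splicing-competent luciferase reporter gene; test concentration not given here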
[5] = target: Fibroblast growth factor 10 (Homo sapiens) (UniProt O15520); experiment: FGF10 binders on small-molecule microarrays, primary screen, biochemical, small-molecule microarray, 635 nm fluorescence (AID 1102); settings: FGF10 binding, fluorescence 635 nm, higher = more signal
Fibroblast growth factor 10 (Homo sapiens), sequence (O15520 whole entry, looked up): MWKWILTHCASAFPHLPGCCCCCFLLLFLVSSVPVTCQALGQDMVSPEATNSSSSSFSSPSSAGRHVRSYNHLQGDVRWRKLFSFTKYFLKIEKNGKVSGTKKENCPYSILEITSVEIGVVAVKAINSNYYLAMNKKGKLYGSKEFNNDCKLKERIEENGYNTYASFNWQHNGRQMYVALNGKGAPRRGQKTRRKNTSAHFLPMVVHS

[6] = tested on: glycogen synthase kinase-3 (GSK3A per assay name; protocol says GSK3B); experiment: GSK3 binders on small-molecule microarrays, primary screen, biochemical, small-molecule microarray, 635 nm fluorescence, GSK3A (AID 1103); settings: small-molecule microarray binding, fluorescence 635 nm; higher = more signal; further: the record names both GSK3A and GSK3B
[7] = target: Epidermal growth factor receptor (Homo sapiens) (UniProt P00533); experiment: EGFR binders on small-molecule microarrays, primary screen, biochemical, small-molecule microarray, 635 nm fluorescence (AID 1104); settings: EGFR binding, higher = more signal;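 further: score merges 667 nm emission intensity with spot signal to noise over triplicate slides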
Epidermal growth factor receptor (Homo sapiens), sequence (P00533 whole entry, looked up): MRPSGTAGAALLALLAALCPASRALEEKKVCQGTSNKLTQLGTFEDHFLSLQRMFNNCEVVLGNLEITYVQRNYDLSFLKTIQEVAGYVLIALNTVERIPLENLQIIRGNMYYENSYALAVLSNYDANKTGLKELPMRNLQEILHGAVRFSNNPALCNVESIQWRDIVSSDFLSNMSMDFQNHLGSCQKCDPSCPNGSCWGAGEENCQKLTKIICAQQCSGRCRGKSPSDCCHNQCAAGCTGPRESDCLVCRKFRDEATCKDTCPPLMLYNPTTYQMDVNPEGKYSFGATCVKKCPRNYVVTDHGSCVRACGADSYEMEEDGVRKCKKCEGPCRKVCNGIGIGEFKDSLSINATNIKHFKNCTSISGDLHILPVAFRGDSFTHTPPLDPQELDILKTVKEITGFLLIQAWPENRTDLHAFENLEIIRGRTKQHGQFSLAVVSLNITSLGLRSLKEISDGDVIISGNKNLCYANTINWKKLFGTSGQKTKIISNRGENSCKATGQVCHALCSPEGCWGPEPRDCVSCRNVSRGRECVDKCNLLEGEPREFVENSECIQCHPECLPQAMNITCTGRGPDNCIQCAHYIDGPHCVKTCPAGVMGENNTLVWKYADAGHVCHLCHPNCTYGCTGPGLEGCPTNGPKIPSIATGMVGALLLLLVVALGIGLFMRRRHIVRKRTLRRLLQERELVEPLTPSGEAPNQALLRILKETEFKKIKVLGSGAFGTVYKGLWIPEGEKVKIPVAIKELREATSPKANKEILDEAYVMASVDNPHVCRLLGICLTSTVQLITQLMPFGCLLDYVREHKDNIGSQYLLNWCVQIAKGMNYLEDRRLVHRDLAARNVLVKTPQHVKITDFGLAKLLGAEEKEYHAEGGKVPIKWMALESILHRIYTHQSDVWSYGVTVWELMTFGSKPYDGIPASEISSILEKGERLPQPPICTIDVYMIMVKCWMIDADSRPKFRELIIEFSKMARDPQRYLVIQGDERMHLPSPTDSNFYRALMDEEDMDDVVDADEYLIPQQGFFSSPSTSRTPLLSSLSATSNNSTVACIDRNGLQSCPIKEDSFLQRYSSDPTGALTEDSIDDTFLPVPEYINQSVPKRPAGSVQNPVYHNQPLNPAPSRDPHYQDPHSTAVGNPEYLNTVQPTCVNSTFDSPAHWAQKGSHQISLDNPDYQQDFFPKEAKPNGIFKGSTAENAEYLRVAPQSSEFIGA

[8] = target: Follistatin-related protein 3 (Homo sapiens) (UniProt O95633); experiment: FSTL3 binders on small-molecule microarrays, primary screen, biochemical, small-molecule microarray, 635 nm fluorescence (AID 1105); settings: FSTL3 binding, higher = more signal;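 further: score merges emission near 667 nm and signal to noise per printed spot across three slides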
Follistatin-related protein 3 (Homo sapiens), sequence (O95633 whole entry, looked up): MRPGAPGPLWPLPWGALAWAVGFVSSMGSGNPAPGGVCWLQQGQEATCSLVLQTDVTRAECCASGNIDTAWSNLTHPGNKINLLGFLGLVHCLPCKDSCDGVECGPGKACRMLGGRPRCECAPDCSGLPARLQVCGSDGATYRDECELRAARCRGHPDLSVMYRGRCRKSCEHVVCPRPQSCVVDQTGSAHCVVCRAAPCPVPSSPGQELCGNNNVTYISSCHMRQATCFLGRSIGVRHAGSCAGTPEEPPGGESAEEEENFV

[9] = target: Dickkopf-related protein 1 (Homo sapiens) (UniProt O94907); experiment: DKK1 binders on small-molecule microarrays, primary screen, biochemical, small-molecule microarray, 635 nm fluorescence scan (AID 1106); settings: DKK1 binding, higher = more signal;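 further: score merges emission near 667 nm with signal to noise over three replicate slides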
Dickkopf-related protein 1 (Homo sapiens), sequence (O94907 whole entry, looked up): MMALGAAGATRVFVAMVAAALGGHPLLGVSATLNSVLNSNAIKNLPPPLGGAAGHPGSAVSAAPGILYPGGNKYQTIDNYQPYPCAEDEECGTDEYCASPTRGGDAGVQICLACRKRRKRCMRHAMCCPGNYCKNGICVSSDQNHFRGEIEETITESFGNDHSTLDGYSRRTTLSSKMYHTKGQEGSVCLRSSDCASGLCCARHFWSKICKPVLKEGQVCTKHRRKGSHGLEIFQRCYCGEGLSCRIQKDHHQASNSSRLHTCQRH

[10] = tested on: Inhibin beta A chain (activin A); experiment: INHBA (activin A) binders on microarrays, primary screen, biochemical, small-molecule microarray, 635 nm fluorescence scan (AID 1107); settings: small-molecule microarray binding, higher = more signal;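 further: mouse activin A protein probed at 4.33 µg/mL on printed slides; score merges bound-protein fluorescence near 667 nm with spot signal-to-noise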
[11] = tested on: Human papillomavirus type 1a protein E7 (residues 44-93); experiment: HPV1a E7 fragment binders on microarrays, primary screen, biochemical, small-molecule microarray, residues 44-93, 635 nm fluorescence (AID 1108); settings: small-molecule microarray binding, fluorescence 635 nm; higher = more signal;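 further: E7 fragment applied at 1 µg/mL in TBST for 1 h at 4 C; score combines spot fluorescence with its signal to noise ratio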
[12] = modulators of HCV replicon luciferase signal, primary screen, HCV replication inhibitor project, Huh7 cells, luciferase reporter (AID 1109); settings: 48 h, higher = more signal;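 further: huh7 hepatoma cells harbouring a luciferase neomycin HCV replicon reporter; luciferase luminescence as measure of HCV replicon replication; test concentration not given here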
[13] = target: Left-right determination factor 2 (Homo sapiens) (UniProt O00292); experiment: LEFTY2 binders on small-molecule microarrays, primary screen, biochemical, small-molecule microarray, 635 nm fluorescence scan (AID 1110); settings: LEFTY2 binding, higher = more signal
Left-right determination factor 2 (Homo sapiens), sequence (O00292 whole entry, looked up): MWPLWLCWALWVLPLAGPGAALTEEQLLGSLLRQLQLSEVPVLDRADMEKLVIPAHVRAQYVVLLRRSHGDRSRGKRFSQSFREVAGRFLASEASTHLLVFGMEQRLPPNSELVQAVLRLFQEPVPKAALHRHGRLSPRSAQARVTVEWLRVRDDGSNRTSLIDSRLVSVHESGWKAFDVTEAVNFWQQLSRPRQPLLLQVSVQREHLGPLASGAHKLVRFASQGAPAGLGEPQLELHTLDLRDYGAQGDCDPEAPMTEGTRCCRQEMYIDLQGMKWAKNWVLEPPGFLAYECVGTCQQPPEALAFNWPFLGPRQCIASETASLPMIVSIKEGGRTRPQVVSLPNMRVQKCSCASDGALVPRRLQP

[14] = target: Calmodulin-1 (Homo sapiens) (UniProt P0DP23); experiment: CALM1 binders on microarrays, EGTA buffer, profiling panel, biochemical, small-molecule microarray, Cy5-labelled CALM1 (AID 1111); settings: Cy5-CALM1 binding fluorescence, higher = more signal;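 further: labelled calmodulin applied in Tris saline Tween buffer holding calcium plus EGTA and DTT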
[15] = target: Calmodulin-1 (Homo sapiens) (UniProt P0DP23); experiment: calcium-bound CALM1 binders on microarrays, profiling panel, artefact control for SMM control-protein annotation, biochemical, small-molecule microarray, Cy5-labelled CALM1, plus calcium (AID 1112); settings: Cy5-CALM1 binding fluorescence, higher = more signal;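 further: score merges spot fluorescence with signal to noise from triplicate slides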
[16] = small-molecule microarray binders of probe aWnt5a, primary screen, biochemical, biotinylated probe, 635/667 nm fluorescence (AID 1113); settings: higher = more signal;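 further: score merges 667 nm fluorescence intensity with signal-to-noise per printed feature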
[17] = small-molecule microarray binders of probe aShh, primary screen, biochemical, biotinylated probe, 635/667 nm fluorescence (AID 1114); settings: higher = more signal;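 further: probe is biotin-labelled aShh protein from a stem cell growth factor screen; measures binding of labelled protein to compounds printed on the slide; score merges feature fluorescence at 667 nm with signal-to-noise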
[18] = small-molecule microarray binders of probe aNog, primary screen, biochemical, biotinylated probe, 635/667 nm fluorescence (AID 1115); settings: higher = more signal;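 further: probe is biotinylated aNog protein used at 0.15 µg/mL for 1 h at 4 C; z-score combines 667 nm fluorescence of each spot with its signal to noise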
[19] = target: Torsin-1A-interacting protein 1 (Homo sapiens) (UniProt Q5JTV8); experiment: LAP1 binders from COS7 cell lysate, primary screen, small-molecule microarray, 635/667 nm fluorescence (AID 1116); settings: COS7-hLAP1 lysate binding, 635 nm fluorescence, higher = more signal
Torsin-1A-interacting protein 1 (Homo sapiens), sequence (Q5JTV8 whole entry, looked up): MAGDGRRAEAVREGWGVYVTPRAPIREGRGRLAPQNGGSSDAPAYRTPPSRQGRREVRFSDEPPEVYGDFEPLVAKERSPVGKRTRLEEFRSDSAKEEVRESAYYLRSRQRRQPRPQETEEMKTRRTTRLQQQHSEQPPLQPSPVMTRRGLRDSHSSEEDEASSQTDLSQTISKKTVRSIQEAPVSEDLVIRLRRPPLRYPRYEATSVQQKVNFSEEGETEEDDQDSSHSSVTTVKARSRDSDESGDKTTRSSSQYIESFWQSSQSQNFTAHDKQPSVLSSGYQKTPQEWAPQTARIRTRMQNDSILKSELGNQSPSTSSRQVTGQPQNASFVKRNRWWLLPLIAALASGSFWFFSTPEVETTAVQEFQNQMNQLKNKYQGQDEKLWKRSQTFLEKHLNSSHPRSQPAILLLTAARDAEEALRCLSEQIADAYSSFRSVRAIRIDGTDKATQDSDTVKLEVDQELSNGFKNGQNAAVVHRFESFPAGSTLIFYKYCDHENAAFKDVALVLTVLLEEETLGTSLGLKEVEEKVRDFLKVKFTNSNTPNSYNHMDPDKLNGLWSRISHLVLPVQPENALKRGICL

[20] = target: Alpha-bungarotoxin (Bungarus multicinctus) (UniProt P60615); experiment: alpha-bungarotoxin binders on microarray, profiling panel, artefact control for SMM control protein annotation, biochemical, small-molecule microarray, Alexa647 label, 635/667 nm fluorescence (AID 1117); settings: alpha-BTX-A647 binding fluorescence, higher = more signal
Alpha-bungarotoxin (Bungarus multicinctus), sequence (P60615 whole entry, looked up): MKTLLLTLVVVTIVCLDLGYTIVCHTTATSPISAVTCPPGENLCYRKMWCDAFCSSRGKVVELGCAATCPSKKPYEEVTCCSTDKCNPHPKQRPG

In the case of `COC(=O)C1=C(C)N(Cc2ccccc2)C2=C3C(=O)CCC[C@@H]3[C@@](O)(C(=O)OC)C(=O)N2[C@@H]1c1ccccc1`, the composite z-score [1] is reported as 0.464 and -0.773, the composite z-score [2] is reported as 0.0021 and -0.0015 and the composite z-score [3] is reported as -0.334 and -0.299. The z-score [4] was 0.732 (inactive) and -1.28 (inactive), the composite z-score [5] was 0.887 and 0.389 and the composite z-score [6] was 0.379 and 0.224. The composite z-score [7] was 0.459 and 0.433, the composite z-score [8] was 0.843 and 0.284 and the composite z-score [9] was 0.641 and 0.516. The composite z-score [10] was 0.177 and 0.506, the composite z-score [11] was -0.0225 and -0.0706 and the z-score [12] was -0.571 and -2.09. For the same compound, the composite z-score [13] was 0.278 and 0.372, the composite z-score [14] was -0.255 and -0.674 and the composite z-score [15] was -0.361 and -0.0671. The composite z-score [16] was -0.144 and -0.0185, the composite z-score [17] was -0.182 and 0.187 and the composite z-score [18] was -0.424 and 0.0775. The composite z-score [19] was 0.617 and 0.179 and the composite z-score [20] was 0.187 and -0.503.
With `CCOC(=O)[C@@H]1CC=C2CC1C(=O)N1CCC[C@@H]1[C@H]2O[Si](C)(C)C(C)(C)C` (stereo not given in full) the composite z-score [1] was -0.632 and -0.617, the composite z-score [2] was -0.0776 and -0.228 and the composite z-score [3] was -0.0464 and -0.898. For the same compound, the z-score [4] was 0.474 (inactive) and 0.337 (inactive), the composite z-score [5] was -0.182 and -1.24 and the composite z-score [6] was -0.0945 and -1.32. For the same compound, the composite z-score [7] was -0.762 and -0.649, the composite z-score [8] was -0.552 and -0.744 and the composite z-score [9] was 0.055 and -0.0246. For the same compound, the composite z-score [10] was 0.401 and 0.933, the composite z-score [11] was -1.02 and -0.733 and the z-score [12] was -0.558 and -1.14. For the same compound, the composite z-score [13] was -0.355 and 0.279, the composite z-score [14] was -1.9 and -1.57 and the composite z-score [15] was -0.312 and -1.91. The composite z-score [16] was -0.0512 and -0.252, the composite z-score [17] was 0.0611 and -0.2 and the composite z-score [18] was -0.0863 and -0.48. The composite z-score [19] was -0.496 and -1.03 and the composite z-score [20] was -0.922 and -1.49.
With `C=CCN(CCCC)C(=O)C(c1cccs1)N(CCOCCO)C(=O)/C=C\C(=O)O` (stereo not given) the composite z-score [1] was 1.66 and -1.5, the composite z-score [2] was 0.103 and -0.18 and the composite z-score [3] was 0.792 and 0.161. For the same compound, the z-score [4] was -1.21 (inactive) and -1.32 (inactive), the composite z-score [5] was -1.19 and -0.522 and the composite z-score [6] was -1.39 and -0.479. The composite z-score [7] was -2.24 and -0.346, the composite z-score [8] was -1.97 and -0.993 and the composite z-score [9] was -1.56 and -1.03. For the same compound, the composite z-score [10] was -0.593 and 0.566, the composite z-score [11] was -1 and -0.515 and the z-score [12] was -0.166 and 0.999. The composite z-score [13] was -2.21 and -0.742, the composite z-score [14] was -0.501 and -0.702 and the composite z-score [15] was 0.988 and 0.502. The composite z-score [16] was -0.193 and -0.096, the composite z-score [17] was -0.2 and the composite z-score [18] was 0.136 and 0.295. For the same compound, the composite z-score [19] was 1.2 and 1.09 and the composite z-score [20] was -2.1 and 0.069.
With `C#CCN1C(/C=C/c2ccccc2)C(=O)OC[C@H]1c1ccccc1` (stereo not given in full) the composite z-score [1] was 0.025 and 1.16, the composite z-score [2] was -0.23 and -0.207 and the composite z-score [3] was -0.688 and -0.55. For the same compound, the z-score [4] was -2.64 (inactive) and -0.366 (inactive), the composite z-score [5] was 0.33 and 0.0389 and the composite z-score [6] was 0.658 and 0.0786. For the same compound, the composite z-score [7] was 0.62 and 0.18, the composite z-score [8] was 0.755 and 0.747 and the composite z-score [9] was 0.69 and 0.375. For the same compound, the composite z-score [10] was 0.902 and 0.0774, the composite z-score [11] was 0.267 and 0.514 and the z-score [12] was -1 and -2.09. The composite z-score [13] was 0.673 and 0.247, the composite z-score [14] was -0.451 and -0.295 and the composite z-score [15] was -0.545 and -0.383. The composite z-score [16] was -0.0033 and -0.0607, the composite z-score [17] was 0.0328 and -0.138 and the composite z-score [18] was -0.115 and -0.385. For the same compound, the composite z-score [19] was 0.341 and -0.35 and the composite z-score [20] was 0.348 and -0.144.
Compound `CCOC(=O)CCN1C(=O)[C@H]2[C@H]3[C@H](O)[C@H](O)CC(=NNC(=O)OCC)[C@@H]3CC[C@H]2C1=O` has a composite z-score [1] of 0.238, a composite z-score [2] of -0.0567 and a composite z-score [3] of -0.0213. For the same compound, the z-score [4] was 0.519 (inactive), the composite z-score [5] was 0.283 and the composite z-score [6] was 0.0666. It also gave a composite z-score [7] of 0.209, a composite z-score [8] of 0.0654 and a composite z-score [9] of -0.0149. The composite z-score [10] was -0.772, the composite z-score [11] was 0.582 and the z-score [12] was 0.374. It also gave a composite z-score [13] of 0.354, a composite z-score [14] of 0.0089 and a composite z-score [15] of -1.05. The composite z-score [16] was 0.0511, the composite z-score [17] was -0.273 and the composite z-score [18] was 0.0234. It also gave a composite z-score [19] of -0.0895 and a composite z-score [20] of 0.353.
`O=C(NN=C1C[C@@H](O)[C@@H](O)[C@@H]2[C@@H]3C(=O)N(Cc4ccc5c(c4)OCO5)C(=O)[C@@H]3CC[C@H]12)OCc1ccccc1` showed a composite z-score [1] of -0.345, a composite z-score [2] of 0.118 and a composite z-score [3] of 0.298. For the same compound, the z-score [4] was 0.0692 (inactive), the composite z-score [5] was -0.464 and the composite z-score [6] was -1.2. For the same compound, the composite z-score [7] was -0.0036, the composite z-score [8] was -0.904 and the composite z-score [9] was -1.57. It also gave a composite z-score [10] of -2.22, a composite z-score [11] of -0.984 and a z-score [12] of 0.401. It also gave a composite z-score [13] of 0.227, a composite z-score [14] of -0.643 and a composite z-score [15] of -1.29. The composite z-score [16] was 0.0718, the composite z-score [17] was 0.0796 and the composite z-score [18] was -0.363. The composite z-score [19] was -0.842 and the composite z-score [20] was -0.394.
